In PubChem BioAssay (Tox21):
Several values for one entry are separate records, joined by “and”; a condition that tells them apart may be missing. Equal values may be shown once. Results filed as inconclusive are left out. Some structures have more than one record in an assay (separate samples or runs), and their calls can disagree. Activity calls are given as the source filed them. Unless noted, the call rests on the fitted dose curve; in most records, active means well fitted curve in the direction sought with a large enough effect in the repeat runs; inconclusive means weak or mixed curves; inactive means no such curve, though single readings can be large; an effect the other way counts as inactive or inconclusive.

How the values were obtained:
[1] = target: Luciferin 4-monooxygenase (Photinus pyralis) (UniProt P08659); experiment: qHTS assay to identify small molecule inhibitors of firefly luciferase (AID 1224835); further: nearly all actives have a fitted effect of over 25% in size; further: potency means the concentration at half of the fitted maximal effect
Luciferin 4-monooxygenase (Photinus pyralis), sequence (P08659 whole entry, looked up): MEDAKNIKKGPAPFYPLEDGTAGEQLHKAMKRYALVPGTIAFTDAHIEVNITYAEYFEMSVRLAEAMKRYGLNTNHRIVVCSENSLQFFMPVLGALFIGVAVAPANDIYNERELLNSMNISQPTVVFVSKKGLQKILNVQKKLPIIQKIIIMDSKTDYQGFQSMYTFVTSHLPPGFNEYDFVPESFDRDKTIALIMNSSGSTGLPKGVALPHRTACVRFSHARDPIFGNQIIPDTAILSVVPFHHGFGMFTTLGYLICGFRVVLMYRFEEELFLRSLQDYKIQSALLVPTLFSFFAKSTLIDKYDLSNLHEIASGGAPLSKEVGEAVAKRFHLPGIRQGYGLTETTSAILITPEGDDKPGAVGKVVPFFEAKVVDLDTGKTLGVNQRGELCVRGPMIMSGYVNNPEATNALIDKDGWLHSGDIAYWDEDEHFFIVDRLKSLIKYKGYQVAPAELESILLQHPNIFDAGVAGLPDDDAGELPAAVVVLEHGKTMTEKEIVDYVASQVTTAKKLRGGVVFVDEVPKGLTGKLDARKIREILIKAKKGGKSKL
How it was run: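 Biochemical qHTS: compounds run as interplate titrations against purified firefly enzyme, with D-luciferin and ATP each at its KM concentration. Light output recorded by CCD imaging.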

[2] = qHTS assay to identify small molecule agonists of the constitutive androstane receptor (CAR) signaling pathway - cell viability counter screen (AID 1224836); further: nearly all actives have a fitted effect of over 45% in size; further: potency means the concentration at half of the fitted maximal effect
How it was run: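 23 h treatment, 37 C, 5% CO2. Cell line: HepG2 stably expressing hCAR with a CYP2B6-2.2kb construct. Co-treatment: PK11195, 0.75 uM final. Read-out: CellTiter-Fluor fluorescence intensity.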

[3] = qHTS assay to identify small molecule antagonists of the constitutive androstane receptor (CAR) signaling pathway - cell viability counter screen (AID 1224837); further: nearly all actives have a fitted effect of over 45% in size; further: potency means the concentration at half of the fitted maximal effect
How it was run: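 Using CellTiter-Fluor, viability is scored in HepG2 cells stably carrying hCAR and a 2.2kb CYP2B6 reporter after 23 hr compound exposure across 15 concentrations, with CITCO present at 50 nM.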

[4] = target: Nuclear receptor subfamily 1 group I member 3 (Homo sapiens) (UniProt Q14994); experiment: qHTS assay to identify small molecule antagonists of the constitutive androstane receptor (CAR) signaling pathway (AID 1224838);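 further: HepG2 cells stably expressing hCAR with CYP2B6 luciferase reporter stimulated by CITCO; nearly all actives have a fitted effect of over 40% in size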; further: potency means the concentration at half of the fitted maximal effect
Nuclear receptor subfamily 1 group I member 3 (Homo sapiens), sequence (Q14994 whole entry, looked up): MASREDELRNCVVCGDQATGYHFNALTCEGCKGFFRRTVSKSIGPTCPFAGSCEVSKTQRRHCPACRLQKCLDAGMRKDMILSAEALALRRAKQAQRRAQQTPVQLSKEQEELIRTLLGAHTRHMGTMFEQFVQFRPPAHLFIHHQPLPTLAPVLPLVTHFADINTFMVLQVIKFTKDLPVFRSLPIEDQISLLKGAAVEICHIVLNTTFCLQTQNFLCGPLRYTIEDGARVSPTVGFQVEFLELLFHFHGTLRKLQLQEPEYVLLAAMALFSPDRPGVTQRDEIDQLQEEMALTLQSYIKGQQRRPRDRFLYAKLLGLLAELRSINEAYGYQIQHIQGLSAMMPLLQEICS
How it was run: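 Reporter luminescence was quantified after 24 h exposure of hCAR/CYP2B6-2.2kb double-stable HepG2 cells to compounds at 15 concentrations in the presence of 50 nM CITCO final.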

[5] = target: Nuclear receptor subfamily 1 group I member 3 (Homo sapiens) (UniProt Q14994); experiment: qHTS assay to identify small molecule agonists of the constitutive androstane receptor (CAR) signaling pathway (AID 1224839); further: nearly all actives have a fitted effect of over 15% in size; further: potency means the concentration at half of the fitted maximal effect;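 on activation: HepG2 cells stably carrying human CAR and a CYP2B6 luciferase reporter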
How it was run: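 Compounds tested at 15 concentrations on HepG2 cells stably harbouring hCAR and CYP2B6-2.2kb reporter constructs, co-treated with PK11195 (0.75 uM final), 24 h at 37 C; luminescent reporter signal quantified.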

[6] = qHTS assay to identify small molecule antagonists of the estrogen related receptor signaling pathway with the pleiotropic PPARgamma coactivator (PGC) from Tox21 10K library - cell viability counter screen (AID 1224840; active means well fitted cell-killing curve with a large enough effect in the repeat runs, not every such curve was filed as active; further: nearly all actives have a fitted effect of over 40% in size; further: potency means the concentration at half of the fitted maximal effect)
How it was run: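 Here the PGC/ERR cells serve as a cytotoxicity control: they are exposed to compounds for 17.5 hours at 37 C, and live-cell signal is quantified using CellTiter-Fluor fluorescence.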

[7] = qHTS assay to identify small molecule antagonists of the estrogen related receptor signaling pathway with the pleiotropic PPARgamma coactivator (PGC) from Tox21 10K library (AID 1224841; call rule not given here; further: actives are mostly falling curves and most rising ones were filed inactive; nearly all actives have a fitted effect of over 50% in size; further: potency means the concentration at half of the fitted maximal effect)
How it was run: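 Each well held 2,000 PGC/ERR cells, pre-incubated six hours (37 C, 5% CO2). Test substances in DMSO were added by pin tool and left for 18 h at 37 C before luciferase detection by One-Glo.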

[8] = qHTS assay to identify small molecule agonists of the estrogen related receptor signaling pathway with the pleiotropic PPARgamma coactivator (PGC) from Tox21 10K library (AID 1224842); further: nearly all actives have a fitted effect of over 15% in size; further: potency means the concentration at half of the fitted maximal effect
How it was run: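 PGC/ERR reporter cell line, 2,000 cells per well, incubated 6 h at 37 C before 23 nL compound in DMSO was added. After 18 h at 37 C, One-Glo luminescence read following 30 min at room temperature.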

[9] = target: Thyrotropin receptor (Homo sapiens) (UniProt P16473); experiment: qHTS assay to identify small molecule agonists of the thyroid stimulating hormone receptor (TSHR) signaling pathway (AID 1224843; calls by dose curve; further: nearly all actives have a fitted effect of over 45% in size; further: potency means the concentration at half of the fitted maximal effect)
Thyrotropin receptor (Homo sapiens), sequence (P16473 whole entry, looked up): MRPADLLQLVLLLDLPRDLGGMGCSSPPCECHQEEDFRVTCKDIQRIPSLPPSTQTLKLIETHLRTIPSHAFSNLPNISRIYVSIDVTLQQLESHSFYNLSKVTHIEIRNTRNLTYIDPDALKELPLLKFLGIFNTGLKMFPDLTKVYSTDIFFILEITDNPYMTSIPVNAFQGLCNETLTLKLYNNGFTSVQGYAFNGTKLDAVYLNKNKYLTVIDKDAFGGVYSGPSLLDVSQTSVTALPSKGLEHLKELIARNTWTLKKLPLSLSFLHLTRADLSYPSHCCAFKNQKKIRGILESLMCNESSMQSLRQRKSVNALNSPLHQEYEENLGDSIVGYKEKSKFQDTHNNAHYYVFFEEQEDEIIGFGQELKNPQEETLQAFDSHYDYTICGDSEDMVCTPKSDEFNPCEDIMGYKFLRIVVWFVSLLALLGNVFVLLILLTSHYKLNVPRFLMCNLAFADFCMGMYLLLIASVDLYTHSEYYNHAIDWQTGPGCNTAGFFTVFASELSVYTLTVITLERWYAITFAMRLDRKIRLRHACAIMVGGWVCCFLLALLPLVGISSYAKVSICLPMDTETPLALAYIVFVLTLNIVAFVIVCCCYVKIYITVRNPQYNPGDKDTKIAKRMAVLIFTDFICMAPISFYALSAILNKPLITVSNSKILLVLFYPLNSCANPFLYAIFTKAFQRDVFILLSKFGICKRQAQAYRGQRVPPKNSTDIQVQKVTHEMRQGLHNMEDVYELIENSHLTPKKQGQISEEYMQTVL
How it was run: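 Steps: seed 800 TSHR-HEK293 cells per well; add test compound and hold 30 min at ambient temperature; dispense cAMP-d2 then anti-cAMP cryptate; incubate 1 h at ambient; measure fluorescence intensity.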

[10] = qHTS assay to identify small molecule agonists of the hypoxia (HIF-1) signaling pathway (AID 1224846; active means well fitted activation curve with a large enough effect in the signal ratio in the repeat runs, not every such curve was filed as active; the % refers to the signal ratio)
How it was run: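 Hypoxia-pathway activation was scored as increased beta-lactamase from an HRE-controlled reporter in ME-180 cells; plated at 2,000 cells per well with 0.5% dialyzed FBS, they were exposed 17 hrs to compounds and then given CCF4-AM.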

[11] = qHTS assay to identify small molecule agonists of H2AX - cell viability counter screen (AID 1224847; calls by dose curve; further: nearly all actives have a fitted effect of over 30% in size; further: potency means the concentration at half of the fitted maximal effect)
How it was run: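 Compounds tested at 15 concentrations were incubated 3 hr at 37C with wild-type CHO-K1 cells; cellular ATP-based luminescence (CellTiter-Glo) indicated viability.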

[12] = qHTS assay to identify small molecule antagonists of the estrogen related receptor (ERR) signaling pathway from Tox21 library (AID 1224848); further: nearly all actives have a fitted effect of over 50% in size; further: potency means the concentration at half of the fitted maximal effect
How it was run: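 Luminescent reporter read-out (ONE-Glo) from NTP's ERR cell line after 18 h treatment at 37 C with DMSO-dissolved Tox21 compounds; cells pre-plated 6 h beforehand at 2,000 per well.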

[13] = qHTS assay to identify small molecule agonists of the estrogen related receptor (ERR) signaling pathway from Tox21 library (AID 1224849; calls by dose curve; further: nearly all actives have a fitted effect of over 15% in size); settings: ERR reporter cell line, ONE-Glo luciferase, 18 h
How it was run: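 Six hours post-seeding at 37 C/5% CO2, ERR cells receive DMSO-solubilised compounds; after 18 h at 37 C, ONE-Glo reagent is applied and luminescence recorded.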

[14] = A CellTox Green Cytotoxicity Assay to monitor cytotoxicity in HEK293 cells - 0 hour (AID 1224869); further: nearly all actives have a fitted effect of over 50% in size; further: potency means the concentration at half of the fitted maximal effect
How it was run: (§1)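 Seeding of HEK293 cells together with cytotoxicity dye preceded a 5 h incubation at 37 C/5% CO2. Test compounds in DMSO were then added and fluorescence monitored across 40 h.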

[15] = qHTS RealTime-Glo MT Cell Viability Assay in HepG2 cells - 40 hour (AID 1224870); further: nearly all actives have a fitted effect of over 50% in size; further: potency means the concentration at half of the fitted maximal effect
How it was run: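 HepG2 cells (600/well) mixed with RealTime-Glo MT reagent, settled 5 h at 37 C/5% CO2 before compound addition. Nonlytic NanoLuc luminescence from viable-cell prosubstrate reduction read repeatedly during 40 h treatment at 37 C.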

[16] = qHTS assay to identify small molecule agonists of the hypoxia (HIF-1) signaling pathway - cell viability counter screen (AID 1224844; calls by dose curve; further: nearly all actives have a fitted effect of over 50% in size; further: potency means the concentration at half of the fitted maximal effect)
How it was run: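 Multiplexed with the HRE beta-lactamase assay, this viability read used CellTiter-Glo luminescence (30 min, RT) on HRE-bla ME-180 cells treated 17 hrs with compounds in 0.5% dialyzed FBS medium.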

[17] = qHTS assay to identify small molecule agonists of H2AX (AID 1224845; active means well fitted activation curve with a large enough effect in the signal ratio in the repeat runs, not every such curve was filed as active; the % refers to the signal ratio; further: potency means the concentration at half of the fitted maximal effect)
How it was run: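 Wild-type CHO-K1 cells, plated overnight, exposed 3hr at 37C to 15 concentrations (0.76% DMSO final). Lysed, then HTRF anti-pH2AX (S139) cryptate and anti-H2AX-d2 antibodies, 24 hr room temperature; 665/620 nm emission read.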

[18] = qHTS RealTime-Glo MT Cell Viability Assay in HepG2 cells - 24 hour (AID 1224867); further: nearly all actives have a fitted effect of over 50% in size; further: potency means the concentration at half of the fitted maximal effect
How it was run: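 Cells + NanoLuc/prosubstrate dispensed (600 cells/well) → 5 h at 37 C/5% CO2 → compounds in DMSO transferred → 40 h incubation at 37 C, luminescence read at 0, 8, 16, 24, 32, 40 h.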

[19] = qHTS RealTime-Glo MT Cell Viability Assay in HEK293 cells - 32 hour (AID 1224868); further: nearly all actives have a fitted effect of over 50% in size; further: potency means the concentration at half of the fitted maximal effect
How it was run: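 Tox21 10K qHTS, HEK293, 600 cells/well, RealTime-Glo reagent co-dispensed with cells; 5 h preincubation, compound by pintool, 37 C, luminescence at 0–40 h.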

[20] = A CellTox Green Cytotoxicity Assay to monitor cytotoxicity in HEK293 cells - 40 hour (AID 1224871); further: nearly all actives have a fitted effect of over 45% in size; further: potency means the concentration at half of the fitted maximal effect
How it was run: as §1

[21] = at 92.4 µM (top of the series) unless noted
On the % scale 0 is the no-effect control and ±100 the full control effect.

CCCCOCN(C(=O)CCl)c1c(CC)cccc1CC
inactive: Potency [1] | Potency [2] | Potency [3] | Potency [4] | Potency [6] | Potency [8] | Potency [9] | outcome [10] | activity change, positive = activation [13, 21] -62.9% | Potency [14] | Potency [15]
active: Potency [5] 27.3 µM | Potency [7] 12.2 µM | Potency [11] 101 µM | Potency [12] 27.3 µM

COP(N)(=S)OC
inactive: Potency [1] | Potency [2] | Potency [3] | Potency [4] | Potency [5] | Potency [6] | Potency [7] | Potency [8] | Potency [9] | Potency [16] | Potency [17] | outcome [10] | Potency [11] | Potency [12] | activity change, positive = activation [13, 21] 3.3% | Potency [18] | Potency [19] | Potency [14] | Potency [15] | Potency [20]

ClC1=C(Cl)C2(Cl)C3C(Cl)C(Cl)CC3C1(Cl)C2(Cl)Cl (stereo not given)
active: Potency [5] 3.05 µM and 15.4 µM | Potency [6] 61.1 µM | Potency [7] 60.9 µM and 43.3 µM | Potency [16] 21.8 µM | Potency [17] 100 µM and 89.8 µM | Potency [11] 89.5 µM and 101 µM | Potency [12] 60.9 µM and 54.5 µM | Potency [20] 48.8 µM and 49 µM
inactive: Potency [1] | Potency [2] | Potency [3] | Potency [4] | Potency [8] | outcome [10] | activity change, positive = activation [13, 21] -78.9% and -65.6% | Potency [14]

C[C@@H]1CC[C@@]2(OC1)O[C@H]1[C@@H](O)[C@H]3[C@@H]4CC[C@H]5C[C@@H](O[C@@H]6O[C@H](CO)[C@H](O[C@@H]7O[C@H](CO)[C@@H](O)[C@H](O[C@@H]8OC[C@@H](O)[C@H](O)[C@H]8O)[C@H]7O[C@@H]7O[C@H](CO)[C@@H](O)[C@H](O[C@@H]8O[C@H](CO)[C@@H](O)[C@H](O)[C@H]8O)[C@H]7O)[C@H](O)[C@H]6O)[C@H](O)C[C@]5(C)[C@H]4CC[C@]3(C)[C@H]1[C@@H]2C
active: Potency [2] 23 µM | Potency [3] 25.8 µM | Potency [4] 29 µM | Potency [6] 20.5 µM | Potency [7] 40.9 µM | Potency [16] 11.6 µM | Potency [11] 10.7 µM | Potency [12] 23 µM | Potency [18] 20.7 µM | Potency [19] 11.6 µM | Potency [15] 26.1 µM | Potency [20] 3.68 µM
inactive: Potency [1] | Potency [5] | Potency [8] | Potency [17] | activity change, positive = activation [13, 21] -74.6% | Potency [14]

CC1(C)CN=C(NN=C(/C=C/c2ccc(C(F)(F)F)cc2)/C=C/c2ccc(C(F)(F)F)cc2)NC1
inactive: Potency [1] | Potency [5] | Potency [8] | Potency [9] | Potency [17] | activity change, positive = activation [13, 21] -76.2% | Potency [14]
active: Potency [2] 24.3 µM | Potency [3] 21.7 µM | Potency [4] 19.3 µM | Potency [6] 17.2 µM | Potency [7] 27.3 µM | Potency [16] 21.9 µM | Potency [11] 25.3 µM | Potency [12] 13.7 µM | Potency [18] 17.4 µM | Potency [15] 15.5 µM | Potency [20] 49 µM

COCC(=O)N(c1c(C)cccc1C)[C@H](C)C(=O)OC
inactive: Potency [1] | Potency [2] | Potency [3] | Potency [4] | Potency [5] | Potency [6] | Potency [7] | Potency [8] | Potency [9] | Potency [16] | Potency [17] | outcome [10] | Potency [11] | Potency [12] | activity change, positive = activation [13, 21] -2.81% | Potency [18] | Potency [19] | Potency [14] | Potency [15] | Potency [20]

COc1ccc(/C(=C/C(=O)N2CCOCC2)c2ccc(Cl)cc2)cc1OC
inactive: Potency [1] | Potency [2] | Potency [3] | Potency [4] | Potency [5] | Potency [6] | Potency [7] | Potency [8] | Potency [9] | Potency [16] | Potency [17] | outcome [10] | Potency [11] | Potency [12] | activity change, positive = activation [13, 21] -10.9% | Potency [18] | Potency [14] | Potency [15] | Potency [20]

CS(=O)(=O)c1ccc(C(=O)C2C(=O)CCCC2=O)c([N+](=O)[O-])c1
inactive: Potency [1] | Potency [2] | Potency [3] | Potency [4] | Potency [5] | Potency [6] | Potency [8] | outcome [10] | Potency [11] | Potency [12] | activity change, positive = activation [13, 21] -0.0686% | Potency [18] | Potency [15]
active: Potency [7] 31.2 µM | Potency [14] 44.4 µM | Potency [20] 44.4 µM

c1ccc(Nc2ccc3ccccc3c2)cc1
active: Potency [1] 22.3 µM and 31.7 µM | Potency [5] 30.5 µM and 48.6 µM | Potency [8] 27.1 µM and 30.6 µM | Potency [9] 48.3 µM | Potency [11] 100 µM and 80 µM | activity change, positive = activation [13, 21] 53.3% and 56%
inactive: Potency [2] | Potency [3] | Potency [4] | Potency [6] | Potency [7] | Potency [12] | Potency [18] | Potency [14] | Potency [15]

Clc1ccc(C(c2ccccc2Cl)C(Cl)(Cl)Cl)cc1 (stereo not given)
43.9 µM (active) and inactive: Potency [20]
inactive: Potency [1] | Potency [2] | Potency [3] | Potency [4] | Potency [6] | Potency [8] | activity change, positive = activation ([13]; at 42.5 µM (top of the series)) -15.1% | activity change, positive = activation ([13]; at 92.4 µM (top of the series)) -41.5% | Potency [18] | Potency [14] | Potency [15]
49.3 µM (active) and inactive: Potency [19]
active: Potency [5] 6.9 µM and 1.6 µM | Potency [7] 61.5 µM | Potency [11] 101 µM and 66.2 µM | Potency [12] 61.5 µM and 40.2 µM

O=c1c(C2CC(c3ccc(-c4ccc(Br)cc4)cc3)Cc3ccccc32)c(O)sc2ccccc12 (stereo not given)
inactive: Potency [1] | Potency [2] | Potency [3] | Potency [4] | Potency [5] | Potency [6] | Potency [8] | Potency [9] | Potency [11] | activity change, positive = activation [13, 21] -54.2% [at 42.5 µM] | Potency [19] | Potency [14] | Potency [20]
active: Potency [7] 11.9 µM | Potency [16] 15.1 µM | Potency [12] 7.5 µM
